Source: PubChem BioAssay (several laboratories)
Rows were chosen to be rich in hits. Some 28% of all compounds tested hit in one or more screens of this group.
CYP2C19 inh – inhibitors of human CYP2C19. P33261. CYP2C19 Supersomes, luciferin-H EGE luminescence, 30 min. inhibition, % at 5 µM. actives 21% (n = 96,000);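 active = CYP2C19 inhibition above a set limit at 5 µM in the primary screen, cut at about 50% in these data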;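 also: plate controls were negative control wells for no effect and 2.5 mM tranylcypromine positive control for full effect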
Target sequence (P33261 whole entry, looked up): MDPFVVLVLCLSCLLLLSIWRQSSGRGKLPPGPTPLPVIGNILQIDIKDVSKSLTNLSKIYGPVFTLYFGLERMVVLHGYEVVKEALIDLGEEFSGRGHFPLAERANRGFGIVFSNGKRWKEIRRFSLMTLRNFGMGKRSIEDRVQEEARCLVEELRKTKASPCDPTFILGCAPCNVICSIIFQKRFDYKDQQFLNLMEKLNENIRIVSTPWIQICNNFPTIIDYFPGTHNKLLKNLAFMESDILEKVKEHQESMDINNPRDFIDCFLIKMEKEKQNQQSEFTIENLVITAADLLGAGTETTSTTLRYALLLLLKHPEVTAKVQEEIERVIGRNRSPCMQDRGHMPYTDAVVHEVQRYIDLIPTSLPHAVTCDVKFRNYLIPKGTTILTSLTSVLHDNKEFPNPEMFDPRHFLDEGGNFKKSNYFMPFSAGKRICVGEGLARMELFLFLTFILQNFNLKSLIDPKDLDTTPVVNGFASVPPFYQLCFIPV
D1 allo mod – allosterically modulates the human D1 dopamine receptor. HEK293 D1, CRE-luciferase, dopamine EC30 potentiation; actives deviate in either direction. B-score at 10 µM. actives 5.9% (n = 58,000). AID 641;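 active = luminescence count or its row- and column-corrected plate score outside the 99.7% band of the plate's sample wells, on either side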
hDAT+cocaine – modulates human dopamine transporter uptake under cocaine; B-score at 10 µM; AID 449768; actives 1.3% (n = 110,000); LLC-PK1 hDAT cells, [14C]-dopamine uptake with cocaine IC80; actives deviate in either direction; Q01959;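 active = Z score or B-score, a plate-position-corrected score, falls beyond the plate's 99.7% confidence bounds, in either direction; inactive = both scores lie inside the 99.7% bounds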;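 also: scored against the spread of the other compound wells on the same plate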
CYP2C9 activ – CYP2C9 (human) activation; P11712; recombinant CYP2C9, luciferin-H conversion, luminescence; stronger effect = higher value; factor 1 = untreated enzyme, 0 = blocked; activation factor at 5 µM; actives 1.4% (n = 96,000); AID 1024;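 active = activation factor of 2 or more for CYP2C9 at a 5 µM dose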;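 also: 0 = sulfaphenazole-blocked wells and 1 = vehicle-only wells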
CYP2C19 act – increases human CYP2C19 enzyme activity; P33261; recombinant CYP2C19, luciferin-H EGE luminescence; stronger effect = higher value; 0 = fully inhibited enzyme, 1 = untreated enzyme; activation factor at 5 µM; 96,000 tested, under 10 active;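 active = activation factor of at least 2 at 5 µM in the primary screen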;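 also: 0 = wells with 2.5 mM tranylcypromine and 1 = vehicle-only wells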
CYP2C9 inhib – inhibitors of human CYP2C9 | CYP2C9 Supersomes, luciferin-H conversion, luminescence | actives 20% (n = 96,000) | P11712 | inhibition, % at 5 µM | AID 777;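 active = blocking of liver enzyme CYP2C9 beyond about 50% at 5 µM, limit read from the data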
Active calls of the source: *; x = no result given.

SMILES	CYP2C19 inh	D1 allo mod	hDAT+cocaine	CYP2C9 activ	CYP2C19 act	CYP2C9 inhib
CCn1c(C)[n+](CCOCC[n+]2c(C)n(CC)c3cc(Cl)c(Cl)cc32)c2cc(Cl)c(Cl)cc21	-12	x	-0.0029	1.1	1.1	-8
Cc1nc2ccc(S(=O)(=O)NC(C(=O)N3CCn4c3nc3ccccc34)C(C)C)cc2s1 (stereo not given)	2	x	-0.41	0.9	1	11
N#CC1=C(C2CC2)CC(c2ccccc2)C(C#N)=C1N (stereo not given)	57*	-2	-0.58	0.9	0.4	7
COc1ccc(OC)c(NC(=O)C2CCCN2C(=O)OCc2ccccc2)c1 (stereo not given)	97*	-0.67	1.1	0.4	0	62*
COC(=O)C(NC(=O)c1ccc(C)cc1)(Nc1cccc(C)n1)C(F)(F)F (stereo not given)	x	x	1.2	x	x	x
Cc1ccc(NC(=O)c2ccc(S(=O)(=O)NCC3CCCO3)cc2)cc1 (stereo not given)	7	x	-0.1	0.9	0.9	14
O=C(N[C@@H](c1ccccc1)[C@H](O)c1ccccc1)[C@@H]1CCCN1C(=O)OCc1ccccc1	x	x	-0.57	x	x	x
N#CCCSc1ccccc1NC(=O)c1ccc(S(=O)(=O)N2CCCC2)cc1	19	-1.7	0.9	0.2	0.8	76*
O=C(Nc1nnc(-c2ccco2)s1)c1ccccc1	14	-4.5*	1	1.3	0.9	-28
CS(=O)(=O)NCc1csc(-c2ccccc2)n1	5	0	0.14	0.9	0.9	7
O=C(Nc1cccc(S(=O)(=O)c2cccc(NC(=O)C3CC3)c2)c1)C1CC1	99*	-0.23	-0.63	0.4	0	60*
COc1ccccc1N(CC(=O)Nc1ccccc1C(=O)NCC(C)C)S(C)(=O)=O	47	0.02	-0.04	0.2	0.5	77*
O=C(c1ccccc1)N1CCCCC(S(=O)(=O)c2ccc3ccccc3c2)C1=O (stereo not given)	54*	x	-0.94	1.6	0.5	-62
COC(=O)CC(=O)CSc1nc2c(cc1C#N)CCCCC2	62*	x	1	0.2	0.4	76*
O=c1c2ccccc2oc2nc3ccn(Cc4ccncc4)c(=O)c3cc12	41	x	0.64	0.4	0.6	59*
O=S1(=O)CCC(SCc2nc3sccn3c2Br)C1 (stereo not given)	42	-0.018	0.67	1.2	0.6	-21
CCOC(=O)C1CCCN(Cc2cccs2)C1 (stereo not given)	88*	x	0.028	1	0.1	4
CCOc1cccc(C(=O)Nc2ccc(N(CC)CC)cc2)c1	18	0.042	-0.96	1.3	0.8	-34
O=C(Nc1ccnc(-c2cccnc2)n1)c1cccc(Cl)c1Cl	51*	x	0.26	0.8	0.5	24
Cc1ccc(Cn2nnc3c(=O)[nH]c(C4CCCN(C(=O)Nc5ccc(F)cc5)C4)nc32)cc1 (stereo not given)	-7	2.1	0.38	1	1.1	-1
Cc1c(C(=O)OCC(=O)N2CC(=O)Nc3ccccc32)oc2ccccc12	-23	x	-0.81	1	1.2	3
CCOC(=O)C(CC)n1nc(C)n2c(cc3sccc32)c1=O (stereo not given)	31	1.6	-1.4	0.5	0.7	50
Cc1nn(C)c(C)c1S(=O)(=O)N(CC(=O)N1CCc2ccccc2C1)c1ccc(C(C)C)cc1	96*	x	1.9	0.2	0	81*
Cc1ccc(CC(=O)NC(C)CCc2ccccc2)cc1 (stereo not given)	37	x	0.22	0.3	0.6	71*
CCOC(=O)N1CCN(S(=O)(=O)c2ccc(OC)c(Cl)c2Cl)CC1	99*	2	-0.17	1.9	0	-94
SMILES	CYP2C19 inh	D1 allo mod	hDAT+cocaine	CYP2C9 activ	CYP2C19 act	CYP2C9 inhib
O=C(Cc1ccccc1)NCCc1cccc(Cl)c1	71*	x	0.41	0.5	0.3	48
COc1ccc(S(=O)(=O)CCC(=O)N2c3ccccc3CC2C)cc1 (stereo not given)	38	-0.58	0.22	2*	0.6	-96
O=[N+]([O-])c1ccc2c(c1Nc1ccccc1)=NC1(CCCCC1)N=2	10	x	1.1	0.5	0.9	53*
CC(C)(C)c1ccc(OCCNC(=O)c2ncn[nH]2)cc1	75*	x	0.029	0.5	0.2	53*
COc1ccc(NC(=O)CCOc2ccccc2)c(OC)c1	73*	x	-0.015	1.3	0.3	-30
Cc1cc2c(C)c(C)c(=O)[nH]c2cc1N	5	x	-1.9	1	0.9	0
O=C(O)C1CCC(=O)N1Cc1ccccc1Cl (stereo not given)	4	-0.73	-0.0065	0.9	1	11
CCc1nccn1S(=O)(=O)c1ccc2ccccc2c1	25	-0.24	-0.63	1.7	0.8	-72
COc1cc2c(cc1OC)C1=C(C#N)CCC(=NC(=O)c3ccc(Cl)cc3)N1CC2	1	x	0.61	0.9	1	14
O=C(CSc1nnnn1-c1ccccc1)N1CCCc2ccccc21	80*	x	2.3	0.4	0.2	58*
O=C(NCCC1=CCCCC1)C1CC(=O)N(C2CCCCCC2)C1 (stereo not given)	52*	-0.22	0.12	0.4	0.5	57*
CCOC(=O)c1ccc2c(c1)C(=O)N(C1CCCCC1)C2=O	-7	0.45	0.15	1	1.1	-5
CCC1=C(OC(=O)N(CC)CC)N2C(=O)OC(=NCC(=O)OC)[C@]2(Cc2ccccc2)[C@H]2C1=CC[C@H]1C(=O)N(c3ccccc3)C(=O)[C@H]12	x	x	-0.29	x	x	x
COc1ccc(C2=NOC(C(=O)NCc3cccs3)C2)cc1 (stereo not given)	27	x	-0.84	1.3	0.7	-29
O=C(OCc1ccccc1)c1cn(-c2ccccc2)nc1-c1ccncc1	52*	x	-0.047	0.6	0.5	42
CO/N=C/c1ccc(Sc2ccccc2N)c([N+](=O)[O-])c1	74*	x	0.5	0.3	0.3	69*
Cc1ccc(N2CCN(C(=O)N3CCCC3)CC2)cc1C	81*	x	1.1	0.5	0.2	53*
Cc1nnc(SCC(=O)Nc2nsc(-c3ccc(Cl)cc3)n2)s1	7	x	-1.5	1	0.9	-3
COc1ccc(C)cc1N(CC(=O)O)S(=O)(=O)c1ccc(C)cc1	8	1.3	0.84	1	0.9	1
CCn1cc(C(=O)NCc2ccc3c(c2)OCO3)c(=O)c2ccc(C)nc21	2	4.3*	x	0.8	1	16
CN(C)c1ccc(CNn2cnnc2SCc2ccc(F)cc2)cc1	98*	1.4	1.2	0.4	0	63*
COC(CNc1cc(=O)oc2ccccc12)OC	13	x	-0.18	1	0.9	4
CC(c1ccccc1)N1C(=O)c2ccccc2C1O (stereo not given)	66*	x	0.25	0.9	0.3	8
CC(=O)OC(/C(O)=C(\C#N)c1nc2ccccc2[nH]1)c1ccccc1 (stereo not given)	34	-2.3	-0.15	0.3	0.7	66*
CCOc1ccccc1C(=O)NC(C(=O)Nc1ccccc1N1CCOCC1)C(C)C (stereo not given)	38	0.38	0.55	0.3	0.6	73*
COc1ccc(-c2nc(CSCC(=O)NCc3ccco3)c(C)o2)cc1	15	-1	-0.64	0.7	0.8	28
Cc1cc(C(=O)C(=O)N(C)C)c(C)n1-c1ccc([N+](=O)[O-])cc1	72*	x	-0.92	1	0.3	3
